This is an account of results in PubChem BioAssay (NCI).

This is part of a sample that, as a whole, favours compounds with a hit. Of some 83,000 tested, about 20% had one in any assay.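 Plates (96-well) were seeded with cells, treated with compound at one concentration, and incubated for 48 hours before percent growth was determined.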 A number with no mark means an inactive call. Activity calls are given as the source filed them. The calls were made as follows: active = growth percent below 10; inactive = the rest.

What all share (experiment): NCI-60 one-dose screen, 48 h (100 = growth as untreated, 0 = no growth, -100 = all killed)
In one assay the test system is EKVX NSCLC. The following applies: 10 µM unless noted.
The test system of the next assay is SN12C renal. The conditions noted are these: 10 µM unless noted.
The next assay relates to UO-31 renal. The following applies: 10 µM unless noted.
The test system of a further assay is TK-10 renal. The conditions noted are these: 10 µM unless noted.
The next assay concerns ACHN renal. The following applies: 10 µM unless noted.
The test system of a further assay is CAKI-1 renal. The conditions noted are these: 10 µM unless noted.
The test system of another assay is A498 renal. The conditions noted are these: 10 µM unless noted.
In another assay the test system is CCRF-CEM leukemia. The following applies: 10 µM unless noted.
Another assay has as its system MOLT-4 leukemia. The following applies: 10 µM unless noted.
Another assay has as its system SR leukemia. The following applies: 10 µM unless noted.
The next assay deals with RPMI-8226 leukemia. The following applies: 10 µM.
The subject of a further assay is OVCAR-8 ovarian. The following applies: 10 µM unless noted.
Another assay has as its system OVCAR-5 ovarian. The conditions noted are these: 10 µM unless noted.
Another assay concerns OVCAR-4 ovarian. The following applies: 10 µM unless noted.
The test system of another assay is SK-OV-3 ovarian. The following applies: 10 µM.
Another assay deals with IGROV1 ovarian. The conditions noted are these: 10 µM unless noted.
For a further assay, the system named is OVCAR-3 ovarian. The following applies: 10 µM unless noted.
The subject of the next assay is HS 578T breast. The following applies: 10 µM unless noted.
The subject of a further assay is SK-MEL-2 melanoma. The following applies: 10 µM unless noted.
For another assay, the system named is NCI/ADR-RES ovarian. The following applies: 10 µM unless noted.

For the compound `O=S(=O)(/N=C1C=C/C(=N\S(=O)(=O)c2ccccc2)c2ccccc2\1)c1ccccc1`, the growth was 104% with EKVX NSCLC; 101% in the assay on SN12C renal; 67.1% in the assay on UO-31 renal; 147% with TK-10 renal; 105% in the assay on ACHN renal; 99.4% in the assay on CAKI-1 renal. Further, the growth with A498 renal is 117%; in the assay with CCRF-CEM leukemia, 71.7%; with MOLT-4 leukemia it was 87.1%; with SR leukemia, 107%; in the assay on RPMI-8226 leukemia, 77.9%; with OVCAR-8 ovarian, 94.9%. The growth with OVCAR-5 ovarian was 114%; in the assay with OVCAR-4 ovarian, 91.9%; in the assay with SK-OV-3 ovarian, 104%; in the assay with IGROV1 ovarian it was 112%; in the assay on OVCAR-3 ovarian, 101%; in the assay on HS 578T breast it was 112%.

Consider `Cc1ccc(S(=O)(=O)N2CCc3ccc(O)c4c3C2Cc2ccc3c(c2-4)OCO3)cc1` (stereo not given), for which the growth with EKVX NSCLC was 49.3%; in the assay with SN12C renal it was 39.5%; in the assay with UO-31 renal it was 30.4%; in the assay on TK-10 renal, 32.6%; in the assay with ACHN renal it was 44.9%; in the assay on CAKI-1 renal, 32%. Also, the growth with A498 renal is 35.6%; with CCRF-CEM leukemia it was -11.9% (active); in the assay on MOLT-4 leukemia it was 10.9%; with SR leukemia it was 14.8%; with RPMI-8226 leukemia, 27.4%; in the assay on OVCAR-8 ovarian, 31.1%. Also, the growth with OVCAR-5 ovarian is 45.8%; in the assay on OVCAR-4 ovarian it was 45.6%; with SK-OV-3 ovarian, 7.28% (active); in the assay on IGROV1 ovarian it was 41.6%; in the assay with OVCAR-3 ovarian, -47.7% (active); in the assay on HS 578T breast it was 47.5%.

Turning to `COc1cccc(OC(=O)c2ccccc2)c1OC(=O)c1ccccc1`, the growth is 57.6% in the assay on SK-MEL-2 melanoma; 76.7% in the assay on SN12C renal; 87.7% in the assay with TK-10 renal; 98.3% with ACHN renal; 75.2% in the assay on CAKI-1 renal; 88.9% in the assay with A498 renal. The growth in the assay on CCRF-CEM leukemia is 87.6%; in the assay on MOLT-4 leukemia it was 79.5%; with RPMI-8226 leukemia, 68.6%; in the assay on OVCAR-8 ovarian, 91.6%; with OVCAR-5 ovarian it was 99.4%; in the assay on OVCAR-4 ovarian, 100%. Besides, the growth in the assay with SK-OV-3 ovarian was 90.4%; in the assay on OVCAR-3 ovarian it was 68.5%; in the assay with HS 578T breast, 86.9%; in the assay on NCI/ADR-RES ovarian, 9.73% (active).

Turning to `Nc1cc2[nH]c(=O)c3ccccc3c2cc1Br`, the growth in the assay on EKVX NSCLC is 44.7%; in the assay with SN12C renal, 72.8%; in the assay with UO-31 renal it was 41.2%; in the assay on TK-10 renal, 45.2%; in the assay on ACHN renal, 93.9%; with CAKI-1 renal, 54.3%. The growth in the assay with A498 renal is 37.7%; in the assay on CCRF-CEM leukemia it was 81.2%; in the assay with MOLT-4 leukemia it was 87.3%; in the assay with SR leukemia, 61.9%; with RPMI-8226 leukemia, 76.9%; with OVCAR-8 ovarian it was 77.6%. The growth in the assay on OVCAR-5 ovarian is 60.6%; in the assay with OVCAR-4 ovarian, 59.2%; in the assay on SK-OV-3 ovarian, 87.9%; in the assay on IGROV1 ovarian, 59.6%; in the assay on OVCAR-3 ovarian, 72.1%; in the assay with HS 578T breast, 67%. Moreover, in the assay on NCI/ADR-RES ovarian, the growth was 81.7%.

For the compound `Cc1ccc2nc(NC(=O)CSC(=S)N3CCN(Cc4ccccc4)CC3)sc2c1`, the growth in the assay with EKVX NSCLC is 72.5%; in the assay with SN12C renal it was -1% (active); with UO-31 renal it was -43.4% (active); with TK-10 renal it was -36.4% (active); in the assay on ACHN renal, -2.52% (active); in the assay with CAKI-1 renal, -20.8% (active). In addition, the growth in the assay with A498 renal was -3.21% (active); with MOLT-4 leukemia it was 6.71% (active); in the assay with SR leukemia, 11.1%; in the assay with RPMI-8226 leukemia it was 8.2% (active); in the assay with OVCAR-8 ovarian, 0.825% (active); with OVCAR-5 ovarian it was -36.3% (active). The growth is 12.6% in the assay on OVCAR-4 ovarian; -44.7% (active) in the assay on SK-OV-3 ovarian; -39.8% (active) in the assay with IGROV1 ovarian; -90.4% (active) in the assay with OVCAR-3 ovarian; -0.695% (active) in the assay on HS 578T breast; 22.6% with NCI/ADR-RES ovarian.

In the case of `CN1CCN(C(=O)OCCOCCOC(=O)N2CCN(C)CC2)CC1`, the growth in the assay with EKVX NSCLC is 100%; with SN12C renal, 99.9%; in the assay on UO-31 renal it was 95.8%; with TK-10 renal it was 94.5%; in the assay with ACHN renal it was 97%; with CAKI-1 renal, 131%. For the same compound, the growth in the assay with A498 renal was 93%; with CCRF-CEM leukemia, 8.24% (active); in the assay on MOLT-4 leukemia, 52.7%; with SR leukemia, 95%; with RPMI-8226 leukemia, 81%; in the assay on OVCAR-8 ovarian it was 102%. For the same compound, the growth is 104% in the assay with OVCAR-5 ovarian; 106% in the assay on OVCAR-4 ovarian; 117% in the assay with SK-OV-3 ovarian; 132% with IGROV1 ovarian; 117% in the assay on OVCAR-3 ovarian; 111% in the assay on HS 578T breast. The growth with NCI/ADR-RES ovarian is 96.3%.

As to `COc1cc2cc(Oc3ccc(NC(=O)Nc4ccc(Cl)c(C(F)(F)F)c4)cc3)c(C)nc2cc1OCCN1CCCCC1`, the growth was 95.3% in the assay on SK-MEL-2 melanoma; -84.7% (active) in the assay on SN12C renal; -90.1% (active) in the assay with UO-31 renal; -100% (active) in the assay on ACHN renal; 15.4% in the assay on CAKI-1 renal; 64.2% in the assay with A498 renal. Moreover, the growth with CCRF-CEM leukemia was 3.86% (active); in the assay on MOLT-4 leukemia, -37.2% (active); in the assay with SR leukemia, -15.9% (active); in the assay on OVCAR-8 ovarian, -34.4% (active); in the assay with OVCAR-5 ovarian it was 67.1%; with OVCAR-4 ovarian, -4.36% (active). Also, the growth in the assay on IGROV1 ovarian was -47.2% (active); in the assay on OVCAR-3 ovarian, -82.8% (active); with HS 578T breast, -44.5% (active); in the assay with NCI/ADR-RES ovarian, 3.87% (active).

Take `CN(C)c1ccc(/C=C(\C#N)c2cc3ccccc3n2C)cc1`: the growth in the assay on SK-MEL-2 melanoma is 54.7%; in the assay with SN12C renal, 38.7%; in the assay with UO-31 renal it was 51.7%; with ACHN renal it was 38.9%; with CAKI-1 renal it was 30.7%; in the assay with A498 renal it was -9.38% (active). Moreover, the growth in the assay on CCRF-CEM leukemia was 19.1%; with MOLT-4 leukemia, 21.6%; in the assay on OVCAR-8 ovarian, 34.8%; with OVCAR-5 ovarian it was 38.5%; in the assay with OVCAR-4 ovarian, 40.3%; in the assay on IGROV1 ovarian, 26.7%. Also, the growth with OVCAR-3 ovarian was -4.72% (active); with HS 578T breast, 20.9%.

On to `CCCCCCCCCCCCCCCC[N+]1(C)CCOCC1`, for which the growth was 64.1% in the assay with EKVX NSCLC; 15.4% with SN12C renal; 59.6% with UO-31 renal; -36.8% (active) in the assay with TK-10 renal; 62.8% in the assay with ACHN renal; 76.3% with CAKI-1 renal. The growth in the assay with A498 renal was 48.8%; in the assay with CCRF-CEM leukemia it was -42.1% (active); in the assay with MOLT-4 leukemia it was -57.8% (active); in the assay on SR leukemia, -29.4% (active); in the assay on RPMI-8226 leukemia, -33.9% (active); with OVCAR-8 ovarian it was 16.1%. In addition, the growth in the assay on OVCAR-4 ovarian is 20.7%; with IGROV1 ovarian, -43.1% (active); in the assay with OVCAR-3 ovarian, -5.72% (active); in the assay on HS 578T breast it was 16%; in the assay on NCI/ADR-RES ovarian it was 94.9%.
